# Laboratory results reported in paper PMC5540273 (PLoS ONE, 2017).
# Assays:
# Details in all cases: concentration: 1 μM, replicates: in singlicate; n = 1
# CLK2 = tested on: CLK2
# CLK3 = tested on: CLK3
# CLK4 = tested on: CLK4
# CSF1R-autoinhibited = tested on: CSF1R-autoinhibited
# CSF1R = tested on: CSF1R
# CSK = tested on: CSK
# CSNK1A1L = tested on: CSNK1A1L
# CSNK1A1 = tested on: CSNK1A1
# CSNK1D = tested on: CSNK1D
# CSNK1E = tested on: CSNK1E
# 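Also: KINOMEscan kinase panel screen.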
Compound,%Inh (CLK2) [%],%Inh (CLK3) [%],%Inh (CLK4) [%],%Inh (CSF1R-autoinhibited) [%],%Inh (CSF1R) [%],%Inh (CSK) [%],%Inh (CSNK1A1L) [%],%Inh (CSNK1A1) [%],%Inh (CSNK1D) [%],%Inh (CSNK1E) [%]
Clc1ccc(-c2nn3ncccc3c2-c2ccnc(Nc3ccc4c(c3)OCCO4)n2)cc1 [GW829116],0,0,0,0,87,0,17,77,94,98.6
Cl.NC(=O)c1cccc(Nc2nccc(Nc3ccc(Oc4c(Cl)cccc4Cl)c(Cl)c3)n2)c1 [GW659009],0,0,34,0,10,0,0,13,0,0
O=C(Nc1cccc(-c2nn3ccccc3c2-c2ccnc(Nc3cccc(C(F)(F)F)c3)n2)c1)c1c(F)cccc1F [GSK292658],0,0,8,0,89,31,5,16,2,46
COCCOCCOc1cc2ncc3c4ccc(C#N)cc4[nH]c3c2cc1OC,67,14,76,97.4,50,10,8,5,0,2
Cl.Cl.NCC(NCc1ccc(-c2ccnc3[nH]ccc23)s1)c1ccccc1 (centres unmarked) [GSK1321565],43,45,88,19,50,0,16,10,26,64
CCc1ccc(-c2ccc3c(c2)-c2c(cnn2C)S(=O)(=O)N3C)cc1,13,0,10,9,3,0,0,0,0,1
CN1CCN(Cc2cccc(-c3ccc4c(Nc5ccc(Oc6ccccc6)cc5)ccnc4c3)c2)CC1 [GW578342],6,0,0,43,5,76,0,0,0,2
Cl.Cl.NCC(NC(=O)c1cc(-c2ccccc2)c(-c2ccnc3[nH]ccc23)s1)c1ccccc1 (centres unmarked) [GSK1321561],0,49,19,0,0,0,97.1,95.7,98,99.9
Cc1cccc(Nc2nc(N[C@H]3CCNC3)ncc2C(N)=O)c1.Cl [GSK2197149],71,37,33,0,87,0,78,75,67,86
CN1CCN(CCCNc2nccc(-c3c(-c4ccc(F)cc4)nn4cc(C(F)(F)F)ccc34)n2)CC1 [GW621581],15,0,22,0,0,0,12,83,90.6,92.9
COc1cc(Nc2nccc(-c3c(-c4cccc(NC(=O)c5c(F)cccc5F)c4)nn4ccccc34)n2)cc(OC)c1OC [GSK323521],0,31,18,0,93,1,15,27,29,43
COc1ccc(CNC(=O)NC2CCN(c3ccnc(Nc4ccc(F)cc4)n3)CC2)cc1 [GSK1379788],0,11,0,19,8,0,9,0,42,63
Cc1ccc(F)c(C(=O)Nc2cccc(-c3nn4ccccc4c3-c3ccnc(Nc4cccc(F)c4)n3)c2)c1F [GSK361061],0,0,14,0,98.8,39,21,41,35,54
Oc1cc(Nc2ccnc3cc(I)ccc23)ccc1F [GW552771],51,0,9,23,23,0,16,0,20,16
O=C(Nc1n[nH]c2nc(-c3ccc(O)cc3)ccc12)C1CC1 [SB-710363],21,10,15,0,0,0,10,0,0,12
COC(=O)Nc1nc2cc(Oc3ccc(NC(=O)Nc4cc(C(F)(F)F)ccc4F)cn3)ccc2[nH]1.Cl.Cl [GW681170],8,0,61,0,67,0,0,0,6,0
Cl.Cl.NCC(C(=O)Nc1cc(Br)c(-c2ccnc3[nH]ccc23)s1)c1ccccc1 (centres unmarked) [GSK1269851],100,39,61,0,28,0,19,0,35,28
Nc1ncc(-c2ccc3nccc(-c4ccncc4)c3c2)cc1S(=O)(=O)N1CCOCC1 [GSK1627798],72,55,54,0,3,0,7,3,37,42
c1ccc(-c2n[nH]cc2Nc2ccnc3ccccc23)nc1 [GW694077],94.3,25,96.5,29,7,0,20,40,55,63
C[C@@H]1CC[C@@H](C(=O)Nc2ccccc2)CN1c1cc(-c2ccc3c(N)n[nH]c3c2)nc(N)n1 [GSK2286062],13,0,16,10,0,0,6,0,20,0
O=C(NC1CCN(c2ccnc(Nc3ccc(F)cc3)n2)C1)c1cc2ccccc2s1 (centres unmarked) [GSK1379716],0,14,30,3,2,0,11,0,0,28
COc1cc(Nc2nccc(N3CCC(NC(=O)c4cc5ccccc5s4)C3)n2)cc(OC)c1OC (centres unmarked) [GSK1379760],0,0,13,23,18,0,0,41,10,0
CN(C)Cc1ccc(-c2ccc3c(Nc4ccc(Oc5ccccn5)cc4)ccnc3c2)o1 [GW567148],0,12,0,11,38,82,9,0,0,23
C[C@@H](Oc1cc(-n2cnc3cc(-c4ccnc(NCCS(C)(=O)=O)c4)ccc32)sc1C(N)=O)c1ccccc1Cl [GSK907232],4,32,47,1,38,0,22,0,0,17
COc1ccc(Nc2nccc(NCCNC(=O)c3cc4ccccc4s3)n2)cc1 [GSK1379896],0,0,0,0,0,0,0,0,8,16
CC(=O)N1CCN(c2ccc(Nc3nccc(-c4sc(C(C)C)nc4-c4cccc(NS(=O)(=O)c5cccc(Cl)c5)c4)n3)cn2)CC1 [GSK1660437],0,0,17,0,36,95.4,0,23,0,0
CCn1c(-c2nonc2N)nc2c(C#CC(C)(C)O)nc(OC[C@H](N)c3ccccc3)cc21 [GSK943949],0,15,8,0,35,0,0,7,0,15
Cc1ccc(C(=O)Nc2ccc(Nc3ccnc4cc(-c5nccs5)ccc34)cc2O)cc1.Cl [GW494702],0,0,0,44,20,30,14,0,97.1,8
COc1cccc(-c2ccc3c(NC(=O)C4CC4)n[nH]c3n2)c1 [SB-710903],100,0,20,54,10,0,12,0,18,16
